Activity calls are given as the source filed them. The call rests on the fitted dose curve; in most records, active means well fitted curve in the direction sought with a large enough effect; inconclusive means small, poorly fitted or top-dose-only effect, or another doubt; inactive means no such curve, though single readings can be large or run the other way.

A short description of this assay: Cellular Toxicity (caspase-3) HUV-EC-C (AID 656).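 Further: cells exposed to compound for 16 h.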 The conditions noted are these: HUV-EC-C cells, caspase-3 activation (apoptosis), vehicle = 0, 100 µM tamoxifen = 100%; series mostly up to 92.2 µM. The source says:
NIH Chemical Genomics Center [NCGC]
NIH Molecular Libraries Screening Centers Network [MLSCN]
National Institutes of Environmental Health Sciences [NIEHS]
National Toxicology Program [NTP]
We have developed a 1536-well cell-based assay for quantitative high throughput screening (qHTS) against a number of cell lines to determine in vitro caspase 3/7 of small molecules. This particular assay uses the HUV-EC-C cell line which is derived from normal human vascular endothelial cells.
NCGC Assay Protocol Summary:
The Caspase-Glo 3/7 assay (Promega) is a homogeneous method to measure caspase-3 and caspase-7 activities in cultured cells. The quantitation of caspase 3/7 activity is based on the cleavage of a peptide-aminoluciferin substrate. After caspase cleaves the substrate the free aminoluciferin is liberated and serves as the substrate of luciferase, which generates the light. The luminescent signal is proportional to amount of caspase 3/7 activity present.
Using the Caspase-Glo 3/7 assay, the amount of caspase 3/7 activity was measured in the HUV-EC-C cell line with complete culture medium following compound treatment for 16 hours. The assay was performed in opaque white 1536-well plates. In the screen, tamoxifen and doxorubicin were used as positive controls. Library compounds were measured for their ability to cause the activation of caspase 3/7 in the cell line, as reflected by an increase in luminescence signal, in a concentration-dependent manner. Data were normalized to the controls for basal activity (DMSO only) and 100% stimulation (100 uM tamoxifen). AC50 values were determined from concentration-response data modeled with the standard Hill equation.
qHTS protocol for caspase 3/7 assay in HUV-EC-C cell line
[Step] [Parameter] [Value] [Description]
1. Reagent; 5 uL; 1000 HUV-EC-C cells/well
2. Time; 5 hr; 37 °C incubation
4. Controls; 23 nL; Tamoxifen 0.23 uM to 100 uM & doxorubicin 7.0 pM to 100 uM
5. Time; 16 hr; 37 °C incubation
6. Reagent; 5 uL; Caspase-Glo 3/7 reagent
7. Time; 20 min; Room Temperature
8. Detection; Luminescence; Viewlux plate reader
Keywords: caspase 3/7, apoptosis, HUV-EC-C cell line, luminescence, NTPHTS, NTPHTS_NCGC, NIEHS, EPA, DSSTox, MLSMR, MLSCN, NIH Roadmap, qHTS, NCGC
Turning to `Brc1ccccc1-c1ccccc1`, the molecule was classed as inactive.

On to `Nc1cccc2c(N)cccc12`, for which the molecule was classed as inactive. The value for `CCCC(=O)c1cc(O)c(O)cc1O` was “inactive”; that for `COc1cc(C=O)ccc1O` was “inactive”. With `c1ccc2occc2c1`, the outcome was inactive.

In the case of `CC(=O)OC/C=C(C)/C=C/C=C(C)/C=C/C1=C(C)CCCC1(C)C`, the molecule was classed as inactive. The value for `CCCCCCCCCCCCCCCC[n+]1ccccc1` was “inactive”. To `Nc1ccc(O)cc1` belongs “inactive”; to `O=C(c1ccccc1)c1ccccc1`, “inactive”; to `O=C(Oc1ccccc1)c1ccccc1O`, “inactive”. Consider `Oc1ccccc1`, for which the molecule was called inactive. The value for `Nc1c2ccccc2nc2ccccc12` was “inactive”.

For `CCCCC(CC)COC(=O)c1ccccc1C(=O)O` (stereo unspecified), the molecule was classed as inactive. With `CC(C)(C)c1ccc(O)c(O)c1`, the call was inactive.

For the molecule `O=C(NO)c1ccccc1`, the molecule was classed as inactive. To `CC(C)(c1ccc(O)cc1)c1ccc(O)cc1` belongs “inactive”. With `CC(C)C(C)(C)C(C)(C)C(C)(C)S`, the call was inactive. To `C1=CC2C3C=CC(C3)C2C1` (stereo unspecified) belongs “inactive”; to `Cc1cc(C(C)(C)C)c(O)c(C(C)(C)C)c1`, “inactive”. For `Cc1ccc(O)cc1`, the molecule was called inactive. In the case of `OCc1c[nH]c2ccccc12`, the molecule was called inactive.

(Values after PubChem BioAssay (NCATS).)
